# Assay results as given in PMC7862700, “An all-to-all approach to the identification of sequence-specific readers for epigenetic DNA modifications on cytosine”.
# Legend:
# Experiment in all cases: DAPPL (digital affinity profiling via proximity ligation, sequencing); 10 mM Tris-HCl pH 7.5, 50 mM NaCl, 1 mM DTT, 4% glycerol, room temperature, 30 min; GST-TFs on glutathione beads, 16-mer random dsDNA library, 0.1% formaldehyde crosslink after washing; high values mean tight binding
# [1] = target: T1, FLI1 (Homo sapiens, UniProt Q01543 1-452); details: protein: recombinant; tags: N-terminal GST; dsDNA, one strand shown
# T1 sequence: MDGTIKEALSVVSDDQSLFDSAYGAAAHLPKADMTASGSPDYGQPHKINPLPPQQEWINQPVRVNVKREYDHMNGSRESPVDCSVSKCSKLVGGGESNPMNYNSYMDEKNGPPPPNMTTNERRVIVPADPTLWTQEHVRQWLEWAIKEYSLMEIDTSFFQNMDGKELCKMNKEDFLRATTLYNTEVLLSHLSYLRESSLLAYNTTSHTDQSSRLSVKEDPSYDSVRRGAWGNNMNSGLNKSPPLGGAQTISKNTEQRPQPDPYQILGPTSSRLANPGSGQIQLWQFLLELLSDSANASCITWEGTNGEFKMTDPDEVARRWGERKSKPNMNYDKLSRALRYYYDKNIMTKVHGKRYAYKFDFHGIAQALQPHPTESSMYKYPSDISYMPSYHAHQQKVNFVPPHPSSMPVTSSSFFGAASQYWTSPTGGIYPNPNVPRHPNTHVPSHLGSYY
# Outline: (§1)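 GST fusions of human transcription factors were expressed in yeast and captured with glutathione beads. Once given DNA barcodes and pooled alongside a tag-only sample, they were incubated for 30 min at room temperature with 200 nmole of a random double-stranded 16-mer DNA library in Tris/NaCl/DTT/glycerol buffer, then washed, crosslinked (0.1% formaldehyde), proximity-ligated, PCR-amplified and sequenced on an Illumina NextSeq500. The binding signal of each hexamer is its read frequency for a factor divided by its frequency for the tag-only sample.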
# [2] = target: T2, ELK1 (Homo sapiens, UniProt P19419 1-428); details: protein: recombinant; tags: N-terminal GST; dsDNA, one strand shown
# T2 sequence: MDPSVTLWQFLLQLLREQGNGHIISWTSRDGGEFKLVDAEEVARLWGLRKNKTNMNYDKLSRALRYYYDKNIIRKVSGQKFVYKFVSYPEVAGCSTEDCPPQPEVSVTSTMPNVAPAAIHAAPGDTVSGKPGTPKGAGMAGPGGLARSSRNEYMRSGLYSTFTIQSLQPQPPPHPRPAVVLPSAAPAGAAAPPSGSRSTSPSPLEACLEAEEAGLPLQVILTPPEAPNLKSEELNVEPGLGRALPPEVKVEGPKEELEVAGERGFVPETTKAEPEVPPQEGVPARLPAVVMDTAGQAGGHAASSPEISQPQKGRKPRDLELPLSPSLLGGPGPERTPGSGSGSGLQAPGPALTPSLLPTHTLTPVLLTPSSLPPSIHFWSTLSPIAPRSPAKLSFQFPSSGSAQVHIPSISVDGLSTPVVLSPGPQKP
# Outline: as §1
# [3] = target: T3, GABPA (Homo sapiens, UniProt Q06546 1-454); details: protein: recombinant; tags: N-terminal GST; dsDNA, one strand shown
# T3 sequence: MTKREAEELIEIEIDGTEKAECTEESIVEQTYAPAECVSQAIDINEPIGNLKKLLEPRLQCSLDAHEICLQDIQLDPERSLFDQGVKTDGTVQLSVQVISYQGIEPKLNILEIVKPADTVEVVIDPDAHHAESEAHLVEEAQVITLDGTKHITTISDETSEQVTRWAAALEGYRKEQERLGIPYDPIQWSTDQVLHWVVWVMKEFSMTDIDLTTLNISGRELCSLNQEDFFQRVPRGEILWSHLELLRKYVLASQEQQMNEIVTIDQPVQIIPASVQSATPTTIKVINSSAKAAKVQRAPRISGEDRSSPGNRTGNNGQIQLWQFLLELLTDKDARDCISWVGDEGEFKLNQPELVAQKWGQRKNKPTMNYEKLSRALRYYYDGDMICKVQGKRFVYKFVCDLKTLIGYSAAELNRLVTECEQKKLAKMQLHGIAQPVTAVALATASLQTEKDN
# Outline: as §1
# [4] = target: T4, ERG (Homo sapiens, UniProt P11308 1-479); details: protein: recombinant; tags: N-terminal GST; dsDNA, one strand shown
# T4 sequence: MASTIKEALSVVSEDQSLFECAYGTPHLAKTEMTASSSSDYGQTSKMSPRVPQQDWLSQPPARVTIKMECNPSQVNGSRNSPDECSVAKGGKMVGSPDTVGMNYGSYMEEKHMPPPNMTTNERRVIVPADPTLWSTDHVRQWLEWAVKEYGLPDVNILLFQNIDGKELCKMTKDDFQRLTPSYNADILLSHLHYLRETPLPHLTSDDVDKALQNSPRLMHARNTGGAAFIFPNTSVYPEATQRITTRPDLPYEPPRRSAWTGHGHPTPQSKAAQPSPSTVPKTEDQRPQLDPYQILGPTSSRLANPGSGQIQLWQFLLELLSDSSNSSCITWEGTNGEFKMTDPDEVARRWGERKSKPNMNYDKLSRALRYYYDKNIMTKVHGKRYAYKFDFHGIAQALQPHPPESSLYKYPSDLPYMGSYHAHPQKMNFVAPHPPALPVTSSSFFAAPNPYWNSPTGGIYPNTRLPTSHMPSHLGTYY
# Outline: as §1
# [5] = target: ELF1 (Homo sapiens, UniProt P32519 1-619); details: protein: recombinant; tags: N-terminal GST; dsDNA, one strand shown
# Outline: as §1
# [6] = target: T5, EHF (Homo sapiens, UniProt Q9NZC4 1-300); details: protein: recombinant; tags: N-terminal GST; dsDNA, one strand shown
# T5 sequence: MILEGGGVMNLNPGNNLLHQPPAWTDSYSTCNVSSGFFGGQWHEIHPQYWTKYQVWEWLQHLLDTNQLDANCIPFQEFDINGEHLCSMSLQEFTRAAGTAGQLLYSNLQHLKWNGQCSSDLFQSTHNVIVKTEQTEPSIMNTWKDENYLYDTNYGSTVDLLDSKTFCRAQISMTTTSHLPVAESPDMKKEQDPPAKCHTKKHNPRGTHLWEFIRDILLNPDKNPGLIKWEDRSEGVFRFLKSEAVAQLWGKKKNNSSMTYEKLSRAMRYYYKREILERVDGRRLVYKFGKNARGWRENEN
# Outline: as §1
# [7] = target: SPI1 (Homo sapiens, UniProt P17947 1-270); details: protein: recombinant; tags: N-terminal GST; dsDNA, one strand shown
# Outline: as §1
# [8] = target: SPIB (Homo sapiens, UniProt Q01892 1-262); details: protein: recombinant; tags: N-terminal GST; dsDNA, one strand shown
# Outline: as §1
# [9] = target: T6, ELK3 (Homo sapiens, UniProt P41970 1-407); details: protein: recombinant; tags: N-terminal GST; dsDNA, one strand shown
# T6 sequence: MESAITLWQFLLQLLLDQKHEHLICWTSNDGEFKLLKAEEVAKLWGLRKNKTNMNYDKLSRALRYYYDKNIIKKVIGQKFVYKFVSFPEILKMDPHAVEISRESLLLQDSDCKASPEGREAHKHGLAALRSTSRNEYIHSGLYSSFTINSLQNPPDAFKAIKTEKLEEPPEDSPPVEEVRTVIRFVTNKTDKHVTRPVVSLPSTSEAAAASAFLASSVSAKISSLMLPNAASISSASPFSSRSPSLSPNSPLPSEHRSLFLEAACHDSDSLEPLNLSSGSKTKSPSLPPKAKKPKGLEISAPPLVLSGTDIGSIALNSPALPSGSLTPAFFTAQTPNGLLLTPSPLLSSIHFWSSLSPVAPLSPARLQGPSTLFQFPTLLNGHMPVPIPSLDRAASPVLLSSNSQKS
# Outline: as §1
# [10] = target: T7, FEV (Homo sapiens, UniProt Q99581 1-238); details: protein: recombinant; tags: N-terminal GST; dsDNA, one strand shown
# T7 sequence: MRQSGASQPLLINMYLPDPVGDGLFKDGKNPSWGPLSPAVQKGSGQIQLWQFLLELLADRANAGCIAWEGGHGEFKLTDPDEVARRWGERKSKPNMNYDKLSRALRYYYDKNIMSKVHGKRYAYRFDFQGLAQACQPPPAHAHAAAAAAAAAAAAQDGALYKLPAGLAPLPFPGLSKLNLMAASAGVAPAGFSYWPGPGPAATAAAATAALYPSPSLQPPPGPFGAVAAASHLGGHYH
# Outline: as §1
# [11] = target: ETV5 (Homo sapiens, UniProt P41161 1-510); details: protein: recombinant; tags: N-terminal GST; dsDNA, one strand shown
# Outline: as §1
# [12] = target: HSF1 (Homo sapiens, UniProt Q00613 1-529); details: protein: recombinant; tags: N-terminal GST; chain copies: 3; dsDNA, one strand shown
# Outline: as §1
# [13] = target: T8, SPIC (Homo sapiens, UniProt Q8N5J4 1-248); details: protein: recombinant; tags: N-terminal GST; dsDNA, one strand shown
# T8 sequence: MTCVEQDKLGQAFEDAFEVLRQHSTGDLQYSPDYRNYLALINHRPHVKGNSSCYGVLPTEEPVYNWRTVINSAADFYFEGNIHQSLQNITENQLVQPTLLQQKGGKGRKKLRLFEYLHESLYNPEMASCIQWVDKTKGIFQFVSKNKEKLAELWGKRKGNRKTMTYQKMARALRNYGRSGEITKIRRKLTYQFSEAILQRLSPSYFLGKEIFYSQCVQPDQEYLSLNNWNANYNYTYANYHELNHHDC
# Outline: as §1
# [14] = target: ELF4 (Homo sapiens, UniProt Q99607 1-663); details: protein: recombinant; tags: N-terminal GST; dsDNA, one strand shown
# Outline: as §1
# [15] = target: T9, ELK4 (Homo sapiens, UniProt P28324-2 1-405); details: protein: recombinant; tags: N-terminal GST; dsDNA, one strand shown
# T9 sequence: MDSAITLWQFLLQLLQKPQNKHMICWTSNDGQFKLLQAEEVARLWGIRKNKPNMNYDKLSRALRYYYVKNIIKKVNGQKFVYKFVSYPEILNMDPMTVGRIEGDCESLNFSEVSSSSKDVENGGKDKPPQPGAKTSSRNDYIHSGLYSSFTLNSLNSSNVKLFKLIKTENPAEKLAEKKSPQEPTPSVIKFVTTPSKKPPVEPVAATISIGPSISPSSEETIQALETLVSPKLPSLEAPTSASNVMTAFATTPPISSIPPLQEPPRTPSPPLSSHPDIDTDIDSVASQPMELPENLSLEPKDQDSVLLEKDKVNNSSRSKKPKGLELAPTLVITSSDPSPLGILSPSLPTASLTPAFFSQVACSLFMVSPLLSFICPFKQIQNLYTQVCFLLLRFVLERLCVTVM
# Outline: as §1
# [16] = target: T10, ETV2 (Homo sapiens, UniProt O00321 1-342); details: protein: recombinant; tags: N-terminal GST; dsDNA, one strand shown
# T10 sequence: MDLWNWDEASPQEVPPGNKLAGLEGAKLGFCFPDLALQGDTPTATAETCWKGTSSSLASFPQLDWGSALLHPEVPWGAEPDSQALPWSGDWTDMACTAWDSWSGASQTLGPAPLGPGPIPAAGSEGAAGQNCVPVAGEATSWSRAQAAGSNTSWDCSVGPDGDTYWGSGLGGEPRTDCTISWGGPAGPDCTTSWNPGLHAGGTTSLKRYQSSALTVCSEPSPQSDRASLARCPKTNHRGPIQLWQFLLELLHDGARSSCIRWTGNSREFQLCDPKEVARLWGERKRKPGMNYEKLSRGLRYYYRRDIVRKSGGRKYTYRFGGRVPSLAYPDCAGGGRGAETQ
# Outline: as §1
# [17] = target: T11, ELF3 (Homo sapiens, UniProt P78545 1-371); details: protein: recombinant; tags: N-terminal GST; dsDNA, one strand shown
# T11 sequence: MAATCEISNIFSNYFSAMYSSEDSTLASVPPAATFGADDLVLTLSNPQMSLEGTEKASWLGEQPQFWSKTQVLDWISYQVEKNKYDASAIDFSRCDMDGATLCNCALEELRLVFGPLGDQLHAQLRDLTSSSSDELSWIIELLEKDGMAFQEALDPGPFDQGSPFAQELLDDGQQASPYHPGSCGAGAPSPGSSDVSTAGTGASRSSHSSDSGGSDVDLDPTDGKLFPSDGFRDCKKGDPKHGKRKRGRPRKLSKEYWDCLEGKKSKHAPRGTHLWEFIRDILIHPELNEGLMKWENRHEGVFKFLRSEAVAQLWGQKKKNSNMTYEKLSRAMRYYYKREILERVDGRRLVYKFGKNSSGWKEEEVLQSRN
# Outline: as §1
# [18] = target: CRX (Homo sapiens, UniProt O43186 1-299); details: protein: recombinant; tags: N-terminal GST; dsDNA, one strand shown
# Outline: as §1
# [19] = target: ETV1 (Homo sapiens, UniProt P50549 1-477); details: protein: recombinant; tags: N-terminal GST; dsDNA, one strand shown
# Outline: as §1
# ELF4, sequence (Q99607 whole entry): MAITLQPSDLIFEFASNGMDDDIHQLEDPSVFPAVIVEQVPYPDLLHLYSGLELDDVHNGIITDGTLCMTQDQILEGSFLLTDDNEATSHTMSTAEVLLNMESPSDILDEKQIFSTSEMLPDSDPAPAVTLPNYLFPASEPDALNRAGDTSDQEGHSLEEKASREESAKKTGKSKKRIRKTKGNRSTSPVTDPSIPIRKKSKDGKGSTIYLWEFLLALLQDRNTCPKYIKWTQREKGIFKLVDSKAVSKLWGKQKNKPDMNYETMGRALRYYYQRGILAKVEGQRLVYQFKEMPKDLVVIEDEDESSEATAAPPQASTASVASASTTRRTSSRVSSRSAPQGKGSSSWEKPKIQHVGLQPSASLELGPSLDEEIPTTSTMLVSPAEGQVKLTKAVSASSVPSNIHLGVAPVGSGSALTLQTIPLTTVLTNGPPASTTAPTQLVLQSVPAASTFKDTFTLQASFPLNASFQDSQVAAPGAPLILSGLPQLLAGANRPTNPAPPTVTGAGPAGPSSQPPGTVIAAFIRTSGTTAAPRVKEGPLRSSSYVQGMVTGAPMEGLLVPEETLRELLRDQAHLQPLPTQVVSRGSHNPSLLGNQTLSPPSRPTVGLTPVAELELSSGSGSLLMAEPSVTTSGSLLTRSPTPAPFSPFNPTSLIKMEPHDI
# HSF1, sequence (Q00613 whole entry): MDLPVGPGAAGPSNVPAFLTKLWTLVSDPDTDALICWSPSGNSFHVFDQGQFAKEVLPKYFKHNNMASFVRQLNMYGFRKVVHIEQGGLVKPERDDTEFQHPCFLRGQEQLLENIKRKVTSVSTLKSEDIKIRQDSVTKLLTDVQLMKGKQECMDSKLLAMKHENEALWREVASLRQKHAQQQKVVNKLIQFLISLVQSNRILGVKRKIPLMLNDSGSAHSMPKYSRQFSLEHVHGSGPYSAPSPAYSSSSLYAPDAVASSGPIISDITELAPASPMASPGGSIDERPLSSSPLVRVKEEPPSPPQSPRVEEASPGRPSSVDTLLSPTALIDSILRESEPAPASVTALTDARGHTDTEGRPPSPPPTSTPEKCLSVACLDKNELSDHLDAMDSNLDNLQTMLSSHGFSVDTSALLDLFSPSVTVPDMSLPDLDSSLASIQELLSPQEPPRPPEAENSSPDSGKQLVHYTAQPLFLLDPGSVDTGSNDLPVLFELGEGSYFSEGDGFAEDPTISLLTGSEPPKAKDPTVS
# ETV5, sequence (P41161 whole entry): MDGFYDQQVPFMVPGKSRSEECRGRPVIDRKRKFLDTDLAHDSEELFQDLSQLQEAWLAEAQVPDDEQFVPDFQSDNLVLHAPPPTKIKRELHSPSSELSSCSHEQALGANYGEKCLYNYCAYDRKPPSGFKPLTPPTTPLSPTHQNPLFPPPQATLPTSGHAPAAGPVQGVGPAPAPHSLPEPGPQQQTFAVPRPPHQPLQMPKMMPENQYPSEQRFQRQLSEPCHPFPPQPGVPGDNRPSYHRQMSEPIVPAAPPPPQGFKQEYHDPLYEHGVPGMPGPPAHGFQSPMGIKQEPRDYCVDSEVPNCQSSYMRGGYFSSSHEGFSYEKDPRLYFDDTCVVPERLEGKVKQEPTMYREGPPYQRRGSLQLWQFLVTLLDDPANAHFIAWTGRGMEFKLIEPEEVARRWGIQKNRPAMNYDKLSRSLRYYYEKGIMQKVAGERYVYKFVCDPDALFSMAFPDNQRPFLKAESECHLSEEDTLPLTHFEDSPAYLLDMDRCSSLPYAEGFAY
# ETV1, sequence (P50549 whole entry): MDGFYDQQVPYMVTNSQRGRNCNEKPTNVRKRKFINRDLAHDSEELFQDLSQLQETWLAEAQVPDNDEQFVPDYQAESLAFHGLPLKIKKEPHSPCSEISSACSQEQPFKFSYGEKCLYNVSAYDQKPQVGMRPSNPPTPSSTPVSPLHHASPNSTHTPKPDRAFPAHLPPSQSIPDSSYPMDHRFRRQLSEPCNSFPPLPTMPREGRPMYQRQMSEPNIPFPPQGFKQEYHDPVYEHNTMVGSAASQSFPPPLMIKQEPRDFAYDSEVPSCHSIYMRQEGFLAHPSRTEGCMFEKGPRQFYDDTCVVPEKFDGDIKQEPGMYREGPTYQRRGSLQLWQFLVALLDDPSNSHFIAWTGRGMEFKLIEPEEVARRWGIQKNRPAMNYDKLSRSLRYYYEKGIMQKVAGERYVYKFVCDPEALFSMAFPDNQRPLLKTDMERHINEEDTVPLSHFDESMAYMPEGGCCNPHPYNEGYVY
# CRX, sequence (O43186 whole entry): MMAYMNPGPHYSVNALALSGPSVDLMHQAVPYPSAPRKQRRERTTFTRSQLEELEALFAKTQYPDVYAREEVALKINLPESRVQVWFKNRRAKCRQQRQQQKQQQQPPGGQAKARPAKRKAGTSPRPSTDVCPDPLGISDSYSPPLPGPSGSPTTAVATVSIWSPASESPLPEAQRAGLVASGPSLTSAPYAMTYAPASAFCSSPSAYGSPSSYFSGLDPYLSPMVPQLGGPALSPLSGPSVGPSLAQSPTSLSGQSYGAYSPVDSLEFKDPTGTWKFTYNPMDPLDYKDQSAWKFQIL
# ELF1, sequence (P32519 whole entry): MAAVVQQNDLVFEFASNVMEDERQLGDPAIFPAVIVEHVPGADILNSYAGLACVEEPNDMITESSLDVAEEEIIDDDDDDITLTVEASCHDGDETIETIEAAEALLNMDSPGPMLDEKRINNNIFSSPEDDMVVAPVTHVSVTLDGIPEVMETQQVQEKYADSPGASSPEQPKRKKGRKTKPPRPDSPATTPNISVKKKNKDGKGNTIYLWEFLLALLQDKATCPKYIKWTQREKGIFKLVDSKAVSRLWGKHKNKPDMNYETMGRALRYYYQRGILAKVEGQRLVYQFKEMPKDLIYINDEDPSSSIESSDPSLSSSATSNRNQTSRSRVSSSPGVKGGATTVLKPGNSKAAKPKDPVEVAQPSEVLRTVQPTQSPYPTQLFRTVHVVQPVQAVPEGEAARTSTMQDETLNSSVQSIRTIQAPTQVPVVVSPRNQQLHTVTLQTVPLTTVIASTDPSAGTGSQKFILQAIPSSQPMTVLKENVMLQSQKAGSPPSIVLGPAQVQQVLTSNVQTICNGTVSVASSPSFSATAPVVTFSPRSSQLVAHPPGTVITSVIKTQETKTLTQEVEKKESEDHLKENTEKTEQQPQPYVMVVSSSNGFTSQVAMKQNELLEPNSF
# SPIB, sequence (Q01892 whole entry): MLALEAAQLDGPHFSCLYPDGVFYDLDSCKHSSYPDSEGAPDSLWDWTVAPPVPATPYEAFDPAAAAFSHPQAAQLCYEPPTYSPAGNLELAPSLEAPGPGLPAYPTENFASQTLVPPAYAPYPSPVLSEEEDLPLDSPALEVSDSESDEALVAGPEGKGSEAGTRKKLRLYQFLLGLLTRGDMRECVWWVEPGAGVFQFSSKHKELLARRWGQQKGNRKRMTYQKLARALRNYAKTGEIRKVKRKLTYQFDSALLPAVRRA
sequence,measurement,setting,value
TACACC,binding signal,[1],"1.16 fold enrichment (6-mer frequency, TF over GST control)"
same,binding signal,[2],"1.27 fold enrichment (6-mer frequency, TF over GST control)"
same,binding signal,[3],"1.14 fold enrichment (6-mer frequency, TF over GST control)"
same,binding signal,[4],"1.27 fold enrichment (6-mer frequency, TF over GST control)"
same,binding signal,[5],"1.17 fold enrichment (6-mer frequency, TF over GST control)"
same,binding signal,[6],"1.22 fold enrichment (6-mer frequency, TF over GST control)"
same,binding signal,[7],"1.1 fold enrichment (6-mer frequency, TF over GST control)"
same,binding signal,[8],"1.11 fold enrichment (6-mer frequency, TF over GST control)"
same,binding signal,[9],"1.14 fold enrichment (6-mer frequency, TF over GST control)"
same,binding signal,[10],"1.2 fold enrichment (6-mer frequency, TF over GST control)"
same,binding signal,[11],"1.15 fold enrichment (6-mer frequency, TF over GST control)"
same,binding signal,[12],"1.03 fold enrichment (6-mer frequency, TF over GST control)"
same,binding signal,[13],"1.3 fold enrichment (6-mer frequency, TF over GST control)"
same,binding signal,[14],"1.22 fold enrichment (6-mer frequency, TF over GST control)"
same,binding signal,[15],"1.16 fold enrichment (6-mer frequency, TF over GST control)"
same,binding signal,[16],"1.19 fold enrichment (6-mer frequency, TF over GST control)"
same,binding signal,[17],"1.11 fold enrichment (6-mer frequency, TF over GST control)"
same,binding signal,[18],"1.06 fold enrichment (6-mer frequency, TF over GST control)"
same,binding signal,[19],"1.25 fold enrichment (6-mer frequency, TF over GST control)"
